# Laboratory results reported in PubChem BioAssay AID485297 (National Center for Advancing Translational Sciences (NCATS), 2010).
# Out of some 320,000 compounds screened, about 9,100 (2.8%) were called active. Not shown: some 3% with an inconclusive outcome. Calls follow the shape of the dose curve; as a rule, active = well fitted activation curve with a large enough effect; inconclusive = small, poorly fitted or top-dose-only effect; inactive = no such curve, though single readings can be large or run the other way. The sample as a whole holds a higher share of actives than the screen did.
# Experiment: qHTS Assay for Rab9 Promoter Activators; also: nearly all actives have a fitted effect of over 60% in size; as to activation, negative = inhibition: % of control where 0% means no effect
# Conditions: Huh7 Rab9 promoter-luciferase reporter, luminescence, 24 h; series mostly up to 9.22 µM; activation, negative = inhibition: at the top concentration
# Summary of the method: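 Huh7 cells stably carrying a Rab9 promoter-luciferase reporter, 1500 cells per well in OP-MEM I with 10% FBS, treated with compound 24 hours at 37C. Luciferase activity read by luminescence after 10 minutes with Amplite reagent.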
# Potency is read from the fitted curve at half-maximal effect.
SMILES,"activation, negative = inhibition",Potency
O=C(O)CCCCc1nc2ccccc2s1,-6.84% (inactive),
CN(CCN1CCOCC1)Cc1nc(-c2ccc3c(c2)OCO3)no1,2.86% (inactive),
O=C(CN1CCN(S(=O)(=O)c2cccc(Cl)c2)CC1)N1CCCCC1,-2.8% (inactive),
CN(CCO)Cc1csc2ccc(Br)cc12,-3.42% (inactive),
Cc1ccc(C(=O)c2c(NC(=O)c3ccccc3)sc(C)c2C)cc1,-0.247% (inactive),
Cc1[nH]n(C(N)=S)c(=O)c1N=Nc1ccc(Cl)cc1Cl,,3980 nM (active)
CCS(=O)(=O)C1=NSC2=NC(=O)/C(=C\c3cc(C)n(-c4cccc(OC)c4)c3C)C(=N)N21,11.3% (inactive),
COc1ccc(Nc2ncc(F)c(N3CCOCC3)n2)cc1,,891 nM (active)
C[C@H](OC(=O)n1ccnc1)[C@@H]1O[C@@]2(C)CCC[C@@H]1O2,0.69% (inactive),
Cc1ccc(NC(=O)O/N=C/c2cccc([N+](=O)[O-])c2)cc1,4.71% (inactive),
O=C(Nc1cc(S(=O)(=O)N2CCOCC2)ccc1OCC(F)(F)F)c1ccc(N2CCCC2=O)cc1,0.24% (inactive),
CCS(=O)(=O)Nc1ccc(C(=O)NCCSc2ccccc2)cc1,23.1% (inactive),
Nc1ncnc2c1c(I)cn2[C@@H]1C[C@H](N)[C@@H](O)[C@H]1O,-40.3% [at 46.1 µM] (inactive),
Cc1cccc(NS(=O)(=O)c2ccc(C)c(C(=O)NCC(c3ccccc3)N(C)C)c2)c1 (centres undefined),-1.19% (inactive),
CCOc1ccc(S(=O)(=O)N2CCC(C(=O)NCC(=O)Nc3cccc(Cl)c3C)CC2)cc1,-3.69% (inactive),
COc1ccc(C(=O)NCC2CCCCC2)cc1S(=O)(=O)N1CCCC1,0.873% (inactive),
CCOC(=O)C1=C(COC(=O)[C@H](C)NS(=O)(=O)c2ccccc2F)NC(=O)NC1C (some centres undefined),-5.3% (inactive),
COc1ccc(N(CC(=O)NCCSCc2cccc(Cl)c2)S(C)(=O)=O)cc1,-0.778% (inactive),
COc1ccccc1OCC(=O)OCn1c(SC)nnc(C)c1=O,-2.91% (inactive),
CC(=O)NCCc1nc2cc(NC(=O)c3ccccc3)ccc2n1C,,3550 nM (active)
CN1CCCC(OC(=O)COc2ccc(Br)cc2)C1 (centres undefined),0.13% (inactive),
C=CCn1c(SCC(=O)NC(=O)Cc2ccccc2)nc2ccccc2c1=O,-2.86% (inactive),
COc1ccccc1N1CC(C(=O)NCCN2C(=O)S/C(=C\c3cccnc3)C2=O)CC1=O (centres undefined),-3.77% (inactive),
Brc1ccccc1/C=N/Nc1nc2ccccc2o1,,2820 nM (active)
COc1ccc(OC)c(NC(=O)c2sc3nc(C)cc(C)c3c2N)c1,8.54% (inactive),
Cc1ccc(OCc2cc(C(=O)N(C)CCc3ccccc3)no2)cc1C,,3980 nM (active)
C[C@H](NC(=O)c1ccccc1Cl)C(=O)OCC(=O)N1CCN(c2ccccc2)CC1,2.66% (inactive),

SMILES,"activation, negative = inhibition",Potency
CCc1ccc(N(CC(=O)NCc2cccnc2)S(=O)(=O)c2ccccc2)cc1,,3550 nM (active)
O=C(Nc1cc(C(F)(F)F)ccc1Cl)c1cc(C2CC2)on1,-1.69% (inactive),
CN(CC(=O)Nc1ccc(Cl)c(C(F)(F)F)c1)C(=O)CCC(=O)c1ccccc1,2.04% (inactive),
Cc1ccc(-n2c(C)cc(/C=C(\C#N)C(=O)NCC3CCCO3)c2C)cc1 (centres undefined),,3980 nM (active)
CSc1ccccc1OCc1cc(C(=O)N2C[C@H]3CC[C@H]2C3)no1,,2820 nM (active)
O=C(/C=C/c1ccccc1[N+](=O)[O-])OCC(=O)N1CCCC1,-1.9% (inactive),
Cc1ccc(CC(=O)Nc2ccc(S(=O)(=O)N3CCOCC3)cc2)cc1C,-0.206% (inactive),
Cc1nc2ccccc2cc1C(=O)N/N=C/c1ccc([N+](=O)[O-])cc1,-2.69% (inactive),
COc1cc(F)c(C2=CC(=O)CC(C)(C)C2)cc1F,-0.357% (inactive),
C=C1CCC(N(O)c2cc(C)on2)C(=C)CCC2C1CC2(C)C (centres undefined),-1.42% (inactive),
CC(C)c1ccc(NC(=S)NC2CC3C=CC2C3)cc1 (centres undefined),,2820 nM (active)
Cc1csc(NC(=O)C2CCN(S(=O)(=O)c3ccccc3)CC2)n1,-7.34% (inactive),
CN(C(=O)COc1ncnc2c1cnn2-c1ccccc1)C1CCCCC1,-10.6% (inactive),
CC(=O)NC(c1cccs1)c1cc(Br)c2cccnc2c1O (centres undefined),-37.8% (inactive),
COc1ccccc1C(=O)NCCC(=O)N(C)Cc1cccnc1,-4.93% (inactive),
O=C(CSc1nnc(-c2ccco2)n1CC1CCCO1)c1ccccc1 (centres undefined),14.8% (inactive),
CCOc1ccc(NC(=O)CN(C)C(=O)c2cccc(S(=O)(=O)N3CCCC3)c2)cc1OCC,-0.932% (inactive),
CCCCCc1c(C)nc(N2CCN(Cc3ccc4c(c3)OCO4)CC2)[nH]c1=O,0.809% (inactive),
O=C(OCc1cc(=O)n2ccsc2n1)C1(c2ccc(Cl)cc2)CC1,-7.77% (inactive),
CSc1ccccc1C(=O)OCC(=O)N1CCN(C(C)=O)CC1,10.5% (inactive),
CCC(=O)c1ccc(OCC(=O)N(CC)CC2COc3ccccc3O2)cc1 (centres undefined),-2.01% (inactive),
O=C(c1c(F)cccc1F)N1CCN(S(=O)(=O)c2ccc3c(c2)OCCO3)CC1,-0.698% (inactive),
Cc1cc(C)nc(Nc2ncn[nH]2)n1,-0.93% (inactive),
COc1ccc(C(=O)Nc2ccc(N3CCC(C)CC3)cc2)cc1Br,0.157% (inactive),
O=S(=O)(NC1CCCCC1)c1ccc(F)c2ccccc12,-10.5% (inactive),
CCCN(CC(=O)Nc1ccccc1C)C(=O)c1ccc2[nH]c3c(c2c1)CC(C)CC3 (centres undefined),1.6% (inactive),
O=C(Cc1cccs1)Nc1ccc([N+](=O)[O-])cc1,3.07% (inactive),
